Measured values reported in PubChem BioAssay (NCI).
Compounds without any hit were thinned out: in the full panel of roughly 83,000, 20% have a hit.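 Interpretation: 100, growth as untreated; towards 0, rising growth inhibition; 0, no net growth; 0 to -100, cell death. Compounds scoring below 10 were considered active.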 Active and inactive are the calls of the source.

How the values were obtained:
Experiment in all cases: NCI-60 one-dose screen, 48 h (100 = growth as untreated, 0 = no growth, -100 = all killed)
Settings in all cases: 10 µM unless noted
HT29 colon = test system: HT29 colon
SNB-75 CNS = test system: SNB-75 CNS
SNB-19 CNS = test system: SNB-19 CNS
U251 CNS = test system: U251 CNS
PC-3 prostate = test system: PC-3 prostate
SK-MEL-5 melanoma = test system: SK-MEL-5 melanoma
UACC-62 melanoma = test system: UACC-62 melanoma
LOX IMVI melanoma = test system: LOX IMVI melanoma
SK-MEL-28 melanoma = test system: SK-MEL-28 melanoma
EKVX NSCLC = test system: EKVX NSCLC
SN12C renal = test system: SN12C renal
UO-31 renal = test system: UO-31 renal
ACHN renal = test system: ACHN renal
CAKI-1 renal = test system: CAKI-1 renal
A498 renal = test system: A498 renal
CCRF-CEM leukemia = test system: CCRF-CEM leukemia
MOLT-4 leukemia = test system: MOLT-4 leukemia
SR leukemia = test system: SR leukemia
SK-MEL-2 melanoma = test system: SK-MEL-2 melanoma
TK-10 renal = test system: TK-10 renal

Measured: growth

Nc1c(C(=O)Nc2ccc(Cl)cc2)sc2nc(-c3cnccn3)cc(-c3cccs3)c12
inactive: SNB-75 CNS 14.2% | SNB-19 CNS 49.1% | U251 CNS 17.9% | PC-3 prostate 54.3% | SK-MEL-5 melanoma 76.5% | UACC-62 melanoma 69.5% | SK-MEL-28 melanoma 64.8% | EKVX NSCLC 71.7% | SN12C renal 66.6% | UO-31 renal 67.7% | ACHN renal 17% | A498 renal 82.3% | CCRF-CEM leukemia 88.6% | MOLT-4 leukemia 70.1% | SR leukemia 40.7%
active: HT29 colon -10.3% | LOX IMVI melanoma -16.8% | CAKI-1 renal -6.36%

N/C(=N\c1nc2c(Br)cccc2s1)C(Br)Br
inactive: SNB-19 CNS 27.7% | PC-3 prostate 13.5% | SK-MEL-5 melanoma 68.3% | EKVX NSCLC 16.4% | SN12C renal 18%
active: HT29 colon -11.3% | SNB-75 CNS -0.636% | U251 CNS -28.2% | UACC-62 melanoma -5.13% | LOX IMVI melanoma -84.9% | SK-MEL-28 melanoma -5.02% | SK-MEL-2 melanoma -42.1% | UO-31 renal 4.29% | ACHN renal -40.4% | CAKI-1 renal -19.6% | A498 renal 0.53% | CCRF-CEM leukemia -1.73% | MOLT-4 leukemia -2.89% | SR leukemia -24%

N#Cc1c(-c2ccc(F)cc2)nc2c(C#N)c(Nc3ccccc3)nn2c1N
inactive: HT29 colon 102% | SNB-75 CNS 101% | SNB-19 CNS 96.3% | U251 CNS 104% | PC-3 prostate 96.7% | SK-MEL-5 melanoma 99.2% | UACC-62 melanoma 99.8% | LOX IMVI melanoma 99.8% | SK-MEL-28 melanoma 102% | SK-MEL-2 melanoma 105% | SN12C renal 97.7% | UO-31 renal 90.7% | CAKI-1 renal 90.7% | A498 renal 66.3% | CCRF-CEM leukemia 96.1% | MOLT-4 leukemia 102% | SR leukemia 93.3%

c1ccc2c(NCCCn3ccnc3)c3oc4ccccc4c3nc2c1
active: HT29 colon -24% | PC-3 prostate 5.76% | SK-MEL-5 melanoma 9.52% | UACC-62 melanoma -14.9% | LOX IMVI melanoma -61.6% | SK-MEL-28 melanoma 9.69% | SK-MEL-2 melanoma -27.2% | EKVX NSCLC 3.11% | SN12C renal -10.8% | UO-31 renal 0.573% | ACHN renal -7.51% | CAKI-1 renal -8.49% | A498 renal -18.2% | MOLT-4 leukemia -3.87% | SR leukemia -2.89%
inactive: SNB-75 CNS 17.8% | SNB-19 CNS 11.9% | U251 CNS 17.9% | CCRF-CEM leukemia 15%

N#Cc1nc(-c2ccccc2)oc1S(N)(=O)=O
inactive: HT29 colon 43.8% | SNB-75 CNS 91.7% | SNB-19 CNS 95.3% | U251 CNS 92.6% | PC-3 prostate 81.4% | SK-MEL-5 melanoma 76.2% | UACC-62 melanoma 66.6% | LOX IMVI melanoma 10.5% | SK-MEL-28 melanoma 69.5% | SK-MEL-2 melanoma 84.9% | EKVX NSCLC 97.5% | SN12C renal 49.6% | UO-31 renal 72.3% | CAKI-1 renal 63.1% | A498 renal 83.1% | CCRF-CEM leukemia 14.6% | MOLT-4 leukemia 41.4%
active: SR leukemia 3.32%

CN(C)S(=O)(=O)c1oc(-c2ccccc2)nc1C#N
inactive: HT29 colon 35.1% | SNB-75 CNS 96.1% | SNB-19 CNS 96.1% | U251 CNS 88.8% | PC-3 prostate 88.7% | SK-MEL-5 melanoma 93.1% | UACC-62 melanoma 97.9% | SK-MEL-28 melanoma 87.8% | SK-MEL-2 melanoma 110% | EKVX NSCLC 78.3% | SN12C renal 72.4% | CAKI-1 renal 53.7% | A498 renal 65.6%
active: LOX IMVI melanoma -80.7% | UO-31 renal -51% | CCRF-CEM leukemia 1.79% | MOLT-4 leukemia -13.1% | SR leukemia -19.7%

CCOC(=O)c1c(Nc2ccccc2)nn2c(N)c(C#N)c(-c3ccc(OC)cc3)nc12
inactive: HT29 colon 76.7% | SNB-19 CNS 76.5% | U251 CNS 71.3% | PC-3 prostate 66.1% | SK-MEL-5 melanoma 87.4% | UACC-62 melanoma 80.4% | LOX IMVI melanoma 71% | SK-MEL-28 melanoma 78.4% | SK-MEL-2 melanoma 89.2% | EKVX NSCLC 69.2% | SN12C renal 86.6% | UO-31 renal 76.7% | CAKI-1 renal 52.8% | A498 renal 75.5% | CCRF-CEM leukemia 89.3% | MOLT-4 leukemia 94.7%
active: SNB-75 CNS -15.3%

C#C[C@]1(O)CC[C@H]2[C@@H]3CC=C4c5sc(-c6ccc(F)cn6)nc5CC[C@]4(C)[C@H]3CC[C@@]21C
inactive: HT29 colon 38.3% | SNB-19 CNS 31.5% | U251 CNS 15.7% | PC-3 prostate 24.2% | SK-MEL-5 melanoma 33.4% | EKVX NSCLC 25.4% | SN12C renal 58.7% | UO-31 renal 52.7% | ACHN renal 47.2% | CAKI-1 renal 20.6%
active: SNB-75 CNS -13.2% | UACC-62 melanoma 0.399% | LOX IMVI melanoma -63.9% | SK-MEL-28 melanoma -28.5% | A498 renal -24.7% | CCRF-CEM leukemia 8.87% | MOLT-4 leukemia -7.92% | SR leukemia -2.25%

Fc1ccc(-c2nc(C(Cl)Cl)nc3cc(-c4ccccc4)nn23)cc1
inactive: PC-3 prostate 31% | SK-MEL-5 melanoma 57% | UACC-62 melanoma 40.6% | LOX IMVI melanoma 32.4% | SN12C renal 42.5% | UO-31 renal 40.9% | CCRF-CEM leukemia 29.9%
active: HT29 colon -9.69% | SNB-75 CNS -14.7% | SNB-19 CNS 3.82% | U251 CNS -53.6% | SK-MEL-28 melanoma -13.8% | EKVX NSCLC 0.294% | ACHN renal -52.3% | CAKI-1 renal -21.4% | A498 renal -42.7% | MOLT-4 leukemia 6.63% | SR leukemia 0.553%

COc1cc(-c2nc3ccc(-c4nnc(SCC(=O)Nc5ccc(C(C)=O)cc5)o4)cc3[nH]2)cc(OC)c1OC
inactive: HT29 colon 108% | SNB-75 CNS 96.6% | SNB-19 CNS 100% | U251 CNS 103% | PC-3 prostate 93.3% | SK-MEL-5 melanoma 102% | UACC-62 melanoma 93.2% | LOX IMVI melanoma 108% | SK-MEL-28 melanoma 103% | EKVX NSCLC 94% | SN12C renal 92.8% | UO-31 renal 85.2% | ACHN renal 98.9% | CAKI-1 renal 92.7% | A498 renal 95.4% | CCRF-CEM leukemia 104% | MOLT-4 leukemia 110% | SR leukemia 96.5%

O=C(CN1C(=O)/C(=C/c2ccccc2)SC1=S)N1CCOCC1
inactive: HT29 colon 112% | SNB-75 CNS 98.9% | SNB-19 CNS 99% | U251 CNS 102% | PC-3 prostate 108% | SK-MEL-5 melanoma 97% | UACC-62 melanoma 93.4% | SK-MEL-28 melanoma 96.5% | SK-MEL-2 melanoma 125% | EKVX NSCLC 96.3% | SN12C renal 94.7% | UO-31 renal 71.4% | ACHN renal 77.9% | CAKI-1 renal 93.7% | A498 renal 112% | CCRF-CEM leukemia 88% | MOLT-4 leukemia 99.1% | SR leukemia 85.8%
active: LOX IMVI melanoma -34.9%

O=C(CCN1C(=O)/C(=C/c2ccccc2)SC1=S)N1CCOCC1
inactive: HT29 colon 102% | SNB-75 CNS 92.1% | SNB-19 CNS 101% | U251 CNS 99.9% | PC-3 prostate 111% | SK-MEL-5 melanoma 99.5% | UACC-62 melanoma 78.8% | SK-MEL-28 melanoma 85.6% | EKVX NSCLC 82.3% | SN12C renal 81.7% | UO-31 renal 72.9% | ACHN renal 67% | CAKI-1 renal 88.2% | A498 renal 90.5% | CCRF-CEM leukemia 49.1% | MOLT-4 leukemia 89.4% | SR leukemia 65.4%
active: LOX IMVI melanoma 0.309%

COC1CCN(Cc2ccc3c(NNC(=O)c4cnccn4)nc4cc(F)ccc4n23)C1 (stereo not drawn)
active: LOX IMVI melanoma 5.96% | CCRF-CEM leukemia 1.87% | MOLT-4 leukemia 8.05% | SR leukemia 1.51%
inactive: HT29 colon 19.3% | SNB-75 CNS 65.8% | SNB-19 CNS 36.1% | U251 CNS 12.8% | PC-3 prostate 40.9% | SK-MEL-5 melanoma 15.9% | UACC-62 melanoma 20.7% | SK-MEL-28 melanoma 29.2% | SK-MEL-2 melanoma 74.7% | SN12C renal 24.1% | UO-31 renal 18.6% | TK-10 renal 40.8% | ACHN renal 14.1% | CAKI-1 renal 16.8% | A498 renal 30.6%

Cc1ccc2ccc3ccc(C)nc3c2n1.Cc1ccc2ccc3ccc(C)nc3c2n1.Oc1c(Cl)cc(Cl)c2ccc(CN3CCCCC3)nc12.[Ru]
active: HT29 colon -61.7% | SNB-75 CNS -71% | SNB-19 CNS -86.4% | U251 CNS -54.5% | PC-3 prostate -82.6% | SK-MEL-5 melanoma -97.9% | UACC-62 melanoma -74% | LOX IMVI melanoma -91.2% | SK-MEL-28 melanoma -89.9% | SK-MEL-2 melanoma -83.1% | SN12C renal -64.9% | UO-31 renal -89.8% | ACHN renal -95.6% | CAKI-1 renal -77.7% | A498 renal -88.7% | CCRF-CEM leukemia -47.9% | MOLT-4 leukemia -52.7%

CCN1C(=S)N(c2ccccc2)C2NC(=O)N(/N=C/C=C/c3ccccc3OC)C21 (stereo not drawn)
inactive: HT29 colon 98.8% | SNB-75 CNS 71.8% | SNB-19 CNS 87.6% | U251 CNS 89.4% | PC-3 prostate 90.3% | SK-MEL-5 melanoma 92.4% | UACC-62 melanoma 81.7% | LOX IMVI melanoma 75.4% | SK-MEL-28 melanoma 95.3% | EKVX NSCLC 89.7% | SN12C renal 87.5% | UO-31 renal 90.4% | TK-10 renal 105% | ACHN renal 80.1% | CAKI-1 renal 72.6% | A498 renal 95% | CCRF-CEM leukemia 92.3% | MOLT-4 leukemia 101% | SR leukemia 40.9%

COc1ccc2[nH]cc(-c3cc(N)n4nc(-c5c[nH]c6ccc(OC)cc56)cc4n3)c2c1
active: HT29 colon -56.1% | U251 CNS -87.6% | PC-3 prostate 5.09% | SK-MEL-5 melanoma 3.11% | UACC-62 melanoma -53.4% | LOX IMVI melanoma -63.9% | SK-MEL-28 melanoma -69.4% | SN12C renal -64% | UO-31 renal -22.8% | ACHN renal -31.9% | CAKI-1 renal -52.1% | CCRF-CEM leukemia 0.363% | MOLT-4 leukemia -2.24% | SR leukemia -23.6%
inactive: SNB-75 CNS 106% | SNB-19 CNS 78.6% | EKVX NSCLC 80.1% | TK-10 renal 16.5% | A498 renal 83.1%

CCN1CCN(S(=O)(=O)c2oc(-c3ccc(Cl)cc3)nc2C#N)CC1
inactive: SNB-75 CNS 87.5% | SNB-19 CNS 95.8% | U251 CNS 96.6% | PC-3 prostate 87.4% | SK-MEL-5 melanoma 95.2% | UACC-62 melanoma 88.7% | SK-MEL-28 melanoma 53.5% | SK-MEL-2 melanoma 104% | SN12C renal 78.7% | UO-31 renal 33.2% | CAKI-1 renal 65% | A498 renal 93.2%
active: HT29 colon 2.82% | LOX IMVI melanoma -89.2% | ACHN renal -86.6% | CCRF-CEM leukemia 2.3% | MOLT-4 leukemia 0.374%
